# Compounds with a hit are over-represented: about 3.5% of the library has one in this group of screens.
# FBW7 act = FBW7 E3 ligase activators, primary screen, biochemical, AlphaScreen, human; F-box/WD repeat-containing protein 7 (Homo sapiens), Q969H0; AlphaScreen FBW7–phospho-cyclin E peptide binding, activator screen; normalized activity (activation), % at 26.1 µM; 0.13% of 650,000 active; AID 1259310, 2017; in the data active = normalized activity above about 1.9%;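 note: purified mutant Fbw7 with reduced substrate affinity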
# Target sequence (Q969H0 whole entry, looked up): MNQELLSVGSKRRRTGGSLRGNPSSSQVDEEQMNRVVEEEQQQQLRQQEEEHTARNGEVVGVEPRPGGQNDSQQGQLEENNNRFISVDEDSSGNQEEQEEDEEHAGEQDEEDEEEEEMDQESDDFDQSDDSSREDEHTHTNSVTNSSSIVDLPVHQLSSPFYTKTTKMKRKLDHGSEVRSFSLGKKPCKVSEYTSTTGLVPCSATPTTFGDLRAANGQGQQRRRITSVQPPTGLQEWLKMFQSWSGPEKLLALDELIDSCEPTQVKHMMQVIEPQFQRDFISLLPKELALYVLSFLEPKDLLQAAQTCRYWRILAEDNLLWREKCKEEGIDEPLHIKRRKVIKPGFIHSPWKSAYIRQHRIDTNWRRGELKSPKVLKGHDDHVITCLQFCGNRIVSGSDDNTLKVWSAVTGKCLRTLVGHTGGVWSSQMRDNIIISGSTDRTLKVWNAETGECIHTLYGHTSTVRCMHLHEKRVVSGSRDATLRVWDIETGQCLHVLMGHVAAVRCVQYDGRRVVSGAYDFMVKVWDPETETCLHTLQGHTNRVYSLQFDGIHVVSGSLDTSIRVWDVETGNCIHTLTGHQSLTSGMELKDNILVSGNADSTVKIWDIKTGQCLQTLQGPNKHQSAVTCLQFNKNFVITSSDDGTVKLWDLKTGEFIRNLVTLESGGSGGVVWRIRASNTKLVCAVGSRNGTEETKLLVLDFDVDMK
# MITF primary = MITF inhibitors, primary screen, biochemical, AlphaScreen, human; 0.91% of 650,000 active; AlphaScreen MITF homodimerization, bead proximity signal; inhibition, % at 2.6 µM; Microphthalmia-associated transcription factor (Homo sapiens), O75030; in the data active = inhibition above about 50%;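 note: 0% = vehicle wells with protein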
# GPR151 activ = activators of human GPR151, primary screen, cell-based, PathHunter beta-arrestin, luminescence | 1% of 650,000 active | PathHunter beta-arrestin GPR151 cells | AID 1508602, 2020 | G-protein coupled receptor 151 (Homo sapiens), Q8TDV0 | activation, % at 11.2 µM; in the data active = activation above about 4.9%;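 note: 0% = median of compound wells and 100% = cells with positive control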
# TEAD-YAP block = TEAD-YAP interaction inhibition, primary screen, TEAD-YAP interaction inhibitor project, luminescence, HEK-TIYL cells; TEAD-Gal4/YAP UAS-luciferase luminescence; inhibition, % at 9.12 µM; 1.4% of 640,000 active; in the data active = inhibition above about 32%;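 note: 0% = median of test compound wells and 100% = reference inhibitor wells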
# MITF inh conf = MITF inhibitors, retest of hits, confirmation, biochemical, AlphaScreen, triplicate. inhibition, % at 2.6 µM. shares compounds with MITF primary. 16% of 4,700 active. AID 1259372, 2018. AlphaScreen MITF homodimerization, biotin/His-MITF beads;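 active = inhibition above a cutoff derived from the DMSO control wells, cut at about 28% in these data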;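 note: 0% = MITF dimer wells with DMSO only; inhibitors lower the bead chemiluminescence by keeping MITF from dimerizing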
# AlphaScreen DR = AlphaScreen optical interference compounds, dose response, counter-screen, biochemical, HTS. IC50, µM. shares compounds with MITF primary. AlphaScreen optical interference counterscreen, cell-free. AID 1259373, 2018. 6% of 480 active; call rule not given here
# AS interf ctr = AlphaScreen optical interference compounds, counter-screen for MITF inhibitor project, biochemical, triplicate; shares compounds with MITF primary; LysRS AlphaScreen counterscreen, signal interference; inhibition, % at 2.6 µM; 7.6% of 4,700 active; AID 1259376, 2018;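 active = inhibition above a cutoff derived from the DMSO control wells, cut at about 30% in these data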
# Starred values were filed as active, the others as inactive; i = inactive; / = not tested or not shown.
SMILES,FBW7 act,MITF primary,GPR151 activ,TEAD-YAP block,MITF inh conf,AS interf ctr,others
CCOC(=O)N1CCN(C(=S)Nc2ccc(OCC)cc2)CC1,0.0,101.8*,-0.8,1.8,64.1*,-6.2,AlphaScreen DR=>6.48
O=S(=O)(c1ccc2ccccc2c1)N1CCN(Cc2ccccc2Cl)CC1,0.0,57.8*,0.3,-7.9,-36.1,10.6,
CC(=O)N1CCC(N(C(=O)Nc2ccccc2Br)C(C)C)CC1,0.9,9.7,2.5,4.2,/,/,
CCOC(=O)C1(CCCc2ccccc2)CCN(C(=O)C2CCOC2)CC1 (centres undefined),-0.1,3.2,0.5,0.9,/,/,
CC1CCN(CCCNC(=O)C2CC(=O)N(CCc3ccccc3)C2)CC1 (centres undefined),-0.1,107.2*,-1.7,1.9,-9.1,-3.1,
COc1ccc(NC(=O)O/N=C/c2ccc([N+](=O)[O-])cc2)cc1,0.9,13.5,-1.1,-22.2,/,/,
CN(CCc1ccccn1)Cc1ccc2c(c1)OCO2,0.3,62.7*,0.2,4.4,8.2,15.3,
NC(N)=NS(=O)(=O)c1ccc(N/C=C/C(=O)c2ccncc2)cc1,1.5,50.4,-0.8,-8.5,/,/,
COc1cc(/C=C2\C(=O)N(C)C(=O)N(c3ccccc3)C2=O)cc(OC)c1O,-0.1,-14.0,-0.3,-4.4,/,/,
Cc1ccc(NC(=O)/C(=C/c2ccc(N(C)C)cc2)NC(=O)c2ccccc2F)cc1Cl,0.1,2.7,0.8,5.0,/,/,
CCOC(=O)C1=C(CSc2nnc(C)s2)NC(=O)NC1c1ccc(Cl)cc1 (centres undefined),-0.1,9.6,3.0,6.5,/,/,
COc1ccc(S(=O)(=O)N2CCN(Cc3ccccc3[N+](=O)[O-])CC2)cc1,-0.1,51.4*,-0.3,-1.7,36.0*,8.3,
CCS(=O)(=O)N1CCN(Cc2ccccc2Br)CC1,-0.1,46.9,-1.5,6.6,/,/,
COc1ccc(Br)cc1CN1CCN(S(=O)(=O)Cc2ccccc2)CC1,0.3,62.0*,-0.7,16.5,5.7,25.7,
COc1cc(CN2CCN(Cc3ccc(Cl)cc3)CC2)cc(OC)c1OC,-0.1,78.0*,1.5,-1.5,13.1,17.1,
O=C(O)C(NS(=O)(=O)c1ccc([N+](=O)[O-])cc1)c1ccccc1 (centres undefined),0.0,15.8,2.5,4.3,/,/,
CCOc1ccccc1OCCOCCN1CC(C)OC(C)C1 (centres undefined),0.3,53.4*,-1.7,10.0,0.9,14.2,
O=C(Nc1ccc(S(=O)(=O)NCc2cccnc2)cc1)c1ccccc1Cl,-0.1,2.5,0.8,28.4,/,/,
CCOC(=O)C1CCCN(Cc2ccc(O)c3ncccc23)C1 (centres undefined),-1.8,77.9*,1.4,7.7,81.5*,100.2*,
CC1(C)Cc2cccc(OCc3ccc(C(=O)NCc4ccncc4)cc3)c2O1,-0.2,58.6*,1.8,14.5,-11.0,1.6,
O=C(c1cccc(F)c1)N1CCN(Cc2ccccc2Cl)CC1,0.0,57.3*,1.2,2.9,-3.9,-0.7,
CC(=O)n1c2c(c3ccccc31)OC(N)=C(C#N)C2c1cccc([N+](=O)[O-])c1 (centres undefined),0.0,57.8*,0.2,9.3,7.3,14.0,
Cc1ccc(-c2c(C)nn3c(N(C)CCO)cc(C)nc23)cc1,-0.2,-0.6,-0.8,-11.5,/,/,
CCOc1ccc(-n2c(CNC(=O)c3ccccc3OC)nnc2SCC(=O)N2N=C(c3cccs3)CC2c2ccc(F)cc2)cc1 (centres undefined),-0.1,8.9,1.0,-7.7,/,/,
C=CCc1cc(C)ccc1OCCOCCn1ccnc1,0.1,66.3*,0.7,-3.4,-2.0,2.8,
SMILES,FBW7 act,MITF primary,GPR151 activ,TEAD-YAP block,MITF inh conf,AS interf ctr,others
CCCCC/C=C/C=C1/C(=O)C=C[C@@H]1C/C=C\CCCC(=O)NCCCCCNC(=O)CCCCC1SC[C@@H]2NC(=O)N[C@H]12 (some centres undefined),/,123.6*,-0.8,/,123.6*,100.6*,
CCOCCCNC(=O)c1ccc(CS(=O)Cc2ccc(C)cc2)o1 (centres undefined),0.0,-5.1,0.7,0.5,/,/,
O=C1c2nccnc2C(=O)N1Cc1ccco1,0.1,3.2,0.5,-6.2,/,/,
CSc1cccc(C(=O)N(CCn2cccn2)c2nc3c(C)cc(C)cc3s2)c1,0.0,95.4*,0.0,-6.7,-14.1,-5.4,
O=C(CN1C(=O)CCC1=O)Nc1nc(-c2ccc3c(c2)CCCC3)cs1,0.1,9.1,0.5,-5.3,/,/,
COc1ccc(/C(C)=N/Nc2ccc([N+](=O)[O-])cc2S(=O)(=O)N2CCOCC2)cc1,-0.1,-4.6,1.2,0.2,/,/,
COc1ccc(CN2CCN(C3CCCCC3)CC2)cc1OCc1ccccc1,-0.1,61.9*,-0.8,12.3,-2.6,-4.3,
O=C1CCC([N+](=O)[O-])C(c2ccc(Cl)c(Cl)c2)N1 (centres undefined),0.0,-7.1,-0.6,-5.9,/,/,
COc1cccc(CN2CCN(Cc3cccnc3)CC2)c1,0.1,79.4*,-1.1,-3.8,-11.4,-0.2,
COC(=O)C(C)CN1CCN(C)CC1 (centres undefined),-0.2,59.7*,0.1,-3.2,-22.9,-6.4,
COc1cc(CN2CCN(Cc3ccco3)CC2)cc(OC)c1OC,0.3,71.2*,-0.6,4.2,-15.5,1.1,
O=C(NCc1cccnc1)c1cccn2c(=O)c3ccc(Cl)cc3nc12,-0.1,6.5,0.4,-0.4,/,/,
C=CCNC(=O)COC(=O)c1cc(-c2ccco2)nc2ccccc12,0.0,56.7*,0.0,5.9,64.6*,0.5,AlphaScreen DR=>6.94
CC1CCCN(C2(O)C(=O)Nc3c(C(F)(F)F)cccc32)C1 (centres undefined),0.0,-3.8,0.7,-12.2,/,/,
COc1cccc(NC(=O)C2CC(=O)N(Cc3ccccc3)C2)c1 (centres undefined),0.0,3.6,-0.1,-0.1,/,/,
O=C(O)C1CCN(C2CCN(Cc3ccccc3)CC2)CC1,-0.1,74.9*,0.1,1.0,11.7,7.0,
COc1ccc(OC)c(CN2CCN(C(=O)c3cccc(Cl)c3)CC2)c1,0.1,66.3*,-2.4,0.4,3.9,12.2,
CCOC(=O)c1ccc2c(c1)[C@@H]1C=CC[C@@H]1[C@H](C(=O)OCC)N2,-0.2,9.6,-0.2,-1.6,/,/,
Cc1ccccc1CN1CCN(C(=O)c2cccc(Cl)c2)CC1,0.8,62.8*,0.7,-6.4,7.4,11.9,
CCCNc1ccnc2c(-c3ccc(N(C)C)cc3)cnn12,-0.7,12.5,-0.7,8.4,/,/,
CN(CCc1ccccn1)Cc1ccc(F)c(Br)c1,0.3,67.7*,-0.8,7.7,-9.3,-5.6,

# From PubChem BioAssay
